# Test results as given in PubChem BioAssay (Tox21).
# Results filed as inconclusive are left out. A number with no mark means an inactive call. Calls follow the shape of the dose curve; as a rule, active = well fitted activation curve with a large enough effect in the signal ratio in the repeat runs (not every such curve was filed as active); inconclusive = weak or mixed curves, or effect the other way; inactive = flat fitted curve, though single readings scatter; the % refers to the signal ratio.
# Target: Bile acid receptor (Homo sapiens) (UniProt Q96RI1)
# Assay: qHTS assay to identify small molecule agonists of the farnesoid-X-receptor (FXR) signaling pathway (AID 743220)
# Conditions: HEK293T FXR-UAS-bla, beta-lactamase FRET ratio, 16 h; series mostly up to 62.6 µM; activation: at the top concentration
# Method in brief: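 Beta-lactamase reporter under UAS control in GeneBLAzer FXR HEK 293T cells (5000/well) measured with LiveBLAzer FRET substrate after 2 h at room temperature. Compound exposure lasted 16 h at 37C.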
# % is scaled to controls: 0 for no effect and ±100 for the full control effect.
# Bile acid receptor (Homo sapiens), sequence (Q96RI1 whole entry, looked up): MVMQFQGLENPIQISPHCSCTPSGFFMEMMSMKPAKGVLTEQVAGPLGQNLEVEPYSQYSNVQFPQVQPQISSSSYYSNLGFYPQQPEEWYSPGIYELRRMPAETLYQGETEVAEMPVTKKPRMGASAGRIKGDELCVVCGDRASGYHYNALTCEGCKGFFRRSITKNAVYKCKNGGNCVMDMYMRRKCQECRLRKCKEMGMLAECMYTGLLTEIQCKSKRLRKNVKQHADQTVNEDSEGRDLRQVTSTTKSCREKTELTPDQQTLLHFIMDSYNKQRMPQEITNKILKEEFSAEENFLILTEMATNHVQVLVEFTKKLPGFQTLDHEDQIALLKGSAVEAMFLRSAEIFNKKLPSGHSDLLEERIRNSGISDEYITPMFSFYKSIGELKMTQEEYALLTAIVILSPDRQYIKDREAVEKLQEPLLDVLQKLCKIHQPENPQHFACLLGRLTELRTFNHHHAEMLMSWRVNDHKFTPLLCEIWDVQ
row,Structure (SMILES),activation
1,Cc1cnc[nH]1,-0.651%
2,Fc1cc(Br)ccc1CBr,0.728%
3,NC(=S)C(N)=S,-3.8%
4,C[C@@H]1CN(C2CCC(C#N)(c3ccc(F)cc3)CC2)CC[C@]1(C(=O)O)c1ccccc1 (some centres not stated),2.07%
5,O=[N+]([O-])c1cccc2cccnc12,1.74% [at 81.1 µM]
6,O=C1OC(c2ccc(O)c(S(=O)(=O)O)c2)(c2ccc(O)c(S(=O)(=O)O)c2)c2c(Br)c(Br)c(Br)c(Br)c21,0%
7,O=[N+]([O-])c1cc(Cl)c(Cl)c(Cl)c1,-1.69%
8,CN(C)CCc1ccc(O)cc1,-1.54%
9,CC(C)[N+](=O)[O-],1.33%
10,N#CC(Cl)(Cl)Cl,-0.802%
11,C(CCOCC1CO1)COCC1CO1 (configuration not stated),0.294%
12,Cc1cc(C)c(C(=O)P(=O)(C(=O)c2c(C)cc(C)cc2C)c2ccccc2)c(C)c1,-1.53%
